Experimental data as given in PubChem BioAssay (NCI).
Compounds without any hit were thinned out: in the full panel of roughly 83,000, 20% have a hit.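 The endpoint reported here, percent growth, reads 100 for growth as untreated, 0 for no net growth and -100 for all cells dead.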 Unmarked numbers belong to inactive results. Calls of active or inactive are those of the source. The calls were made as follows: active = growth percent below 10; inactive = the rest.

What was measured:
Assay in all cases: NCI-60 one-dose screen, 48 h (100 = growth as untreated, 0 = no growth, -100 = all killed)
Conditions in all cases: 10 µM unless noted
SR leukemia = test system: SR leukemia
RPMI-8226 leukemia = test system: RPMI-8226 leukemia
OVCAR-5 ovarian = test system: OVCAR-5 ovarian
OVCAR-4 ovarian = test system: OVCAR-4 ovarian
SK-OV-3 ovarian = test system: SK-OV-3 ovarian
IGROV1 ovarian = test system: IGROV1 ovarian
OVCAR-3 ovarian = test system: OVCAR-3 ovarian
NCI/ADR-RES ovarian = test system: NCI/ADR-RES ovarian
OVCAR-8 ovarian = test system: OVCAR-8 ovarian
HS 578T breast = test system: HS 578T breast

Row | Structure (SMILES) | growth (SR leukemia) | growth (RPMI-8226 leukemia) | growth (OVCAR-5 ovarian) | growth (OVCAR-4 ovarian) | growth (SK-OV-3 ovarian) | growth (IGROV1 ovarian) | growth (OVCAR-3 ovarian) | growth (NCI/ADR-RES ovarian) | growth (OVCAR-8 ovarian) | growth (HS 578T breast)
1 | CCn1c(SCC(=O)Nc2cccc(C(=O)/C=C/c3ccc(C)cc3)c2)nc2ccccc2c1=O | 56.4% | 7.2% (active) | 97.6% | 80% | 110% | 77.1% | 43.9% | 91% |  | 
2 | COc1cc(OC)cc(C(=O)Nc2sc3c(c2C(N)=O)CCC(=O)C3)c1 |  | 1.86% (active) | 48.3% | 9.16% (active) | 106% | 48.8% | 14.8% | 53.9% | 42.1% | 23.7%
3 | COc1cc(-c2nn(C(C)(C)C)cc2-c2ccnc(NCCCNS(=O)(=O)c3ccc(C)cc3)n2)ccc1Cl | 51.3% | 88.9% | 88.1% | 56.3% | 106% | 62.8% | 95.5% | 89.8% |  | 76.6%
4 | O=C(Nc1nc2ccc([N+](=O)[O-])cc2s1)Nc1ccccc1Cl | 18.1% |  | 81.8% | 14% | 22.8% | 39.1% | 16.8% | 47.1% | 12.8% | 46.9%
5 | CN1c2ccccc2Sc2cc(C=C(C#N)C#N)ccc21 | 105% | 103% | 38% | 105% |  | 75.6% | 106% | 89.7% |  | 89.3%
6 | COc1cc(OC)c(S(N)(=O)=O)cc1C(=O)/C=C/c1ccc(Cl)cc1 | -19.5% (active) | -5.04% (active) | 17.2% | 49.9% | 33.6% | 6.66% (active) |  | 20% |  | 13.2%
7 | COc1cc(-c2nc(SCCC(C)C)nc(NNC(=O)c3ccncc3)c2C#N)cc(OC)c1OC | 105% | 100% | 61% | 90.6% | 31.9% | 2.47% (active) | 73.5% | 74.1% |  | 8.27% (active)
8 | C[C@@H]1C[C@H]2C(=O)O[C@@H](C)C(NC(=O)[C@H](Cc3cc(F)cc(F)c3)NC(=O)Nc3ccc(C4CC4)cc3F)C(=O)N3CCC[C@H]3C(=O)N3CCCC[C@H]3C(=O)N[C@@H](CO)C(=O)N2C1 (stereo not given in full) | 28.1% | 14.9% | 29.9% | 21.3% | 21% | 42.2% |  | 36.1% |  | 32.7%
9 | C#C[C@]1(O)CC[C@H]2[C@@H]3CC=C4c5sc(-c6ccc(C)cc6)nc5CC[C@]4(C)[C@H]3CC[C@@]21C | 0.0897% (active) | -27.4% (active) | 93.5% | 65.3% | -7.23% (active) | 49.3% | 62% | 56.6% |  | 
10 | C[C@H](CCC(=O)NCc1ccc(C(=O)Nc2ccccc2N)cc1)[C@H]1CC[C@H]2[C@@H]3[C@@H](O)C[C@@H]4C[C@H](O)CC[C@]4(C)[C@H]3CC[C@]12C | 63.4% | 5.86% (active) | 67.8% | 65.3% | 73.7% | 51% | 64.3% | 99.4% |  | 
11 | CCC1=Cc2cc(OC)ccc2OC12C=Cc1cc(OC)ccc1O2 (stereo not given) | 15.8% | 19.5% | 29.3% | 56.8% | 24% | 30.1% | 16% | 11.7% |  | 15.3%
12 | CS(=O)(=O)Nc1cc(-c2ccc3ncc(C#N)c(NCc4ccccc4)c3c2)cnc1Cl | -18.9% (active) | -35.3% (active) | 3.75% (active) | -6.69% (active) | -15% (active) | -17.4% (active) | -5.17% (active) | 24.5% |  | -21.2% (active)
13 | COc1cc(Cn2cc3c(c2)-c2onc(CN4CCOCC4)c2CC3)cc(OC)c1OC | 114% | 91% | 95% | 74% | 106% | 99.8% |  | 100% |  | 110%
14 | C=C(C=O)[C@@H]1CC[C@]2(CO)CC[C@]3(C)[C@H](CC[C@@H]4[C@@]5(C)CCCNC(C)(C)[C@@H]5CC[C@]43C)[C@@H]12 | 3.73% (active) |  | 88.7% | 87% | 104% | 52.8% | 3.49% (active) | 65.3% | 50.8% | 71.8%
15 | CCNC(=O)N1CCc2cc(OC)c(OCCc3ccc(OC)nc3)cc2C1c1ccc(OC)cc1C (stereo not given) | 10.9% | 31.4% | 51% | 67.1% | 54.6% | 33.8% |  | 23.5% |  | 29.8%
16 | COc1cc(OC)c(S(N)(=O)=O)cc1C(C)=O |  | 103% | 107% | 102% | 109% | 112% |  | 111% | 104% | 112%
17 | COc1cccc2cc(-c3cc4ccccc4[nH]3)/c(=N\NC(=O)c3ccc(Cl)cc3)oc12 | 25.7% |  | 49.2% | 9.76% (active) | 39.5% | 26.3% | 14.7% | 13.3% |  | 77%
18 | O=S(=O)(Nc1ccc(I)cc1Cl)c1ccc(-c2cnc(C3CC3)o2)cc1 | 34.5% |  | 75.4% | 67% | 57.8% | 43.2% | -10.4% (active) | 28.1% | 62.2% | 17.3%
19 | CCN1CCN(C(=O)[C@]23CCC(C)(C)C[C@H]2C2=CC[C@@H]4[C@@]5(C)Cc6c([nH]c7ccccc67)C(C)(C)[C@@H]5CC[C@@]4(C)[C@]2(C)CC3)CC1 |  | 84.9% | 80.1% | 99.7% | 106% | 88.7% | 106% | 87% |  | 87.1%
20 | COc1cc2nc(Cl)nc(Nc3cccc(C4=Nc5c(N)nc(N)nc5NC(c5ccc(F)cc5)C4)c3)c2cc1OC (stereo not given) |  | -3.6% (active) | 107% | 96.6% | 117% | 80.8% | 61% | 80% |  | 86.1%
21 | CNC(=O)c1cc(-c2ccc(NS(=O)(=O)c3ccc(C)cc3)cc2)nc2cccnc12 | 113% | 110% | 117% | 99.5% | 107% | 97.4% | 111% | 100% |  | 104%
22 | Clc1nc2ccccc2nc1-c1nnc(C2CCCCC2)o1 |  | 95.4% | 107% | 98% | 102% | 101% |  | 107% | 101% | 92.8%
